Data published in PubChem BioAssay AID1159580 (chemical genetic matrix, 2015).
Several values for one entry are separate records, joined by “and”; a condition that tells them apart may be missing. Equal values may be shown once. The campaign covered roughly 5,500 compounds. About 2,000 (36%) were called active. Inconclusive results (about 18%) are left out. No stated cut-off is given here; in the data, active means normalized growth mostly below about 0.91 (no sharp cut-off); inconclusive means no clear call, values can overlap the other calls; inactive means mostly above about 0.92. The list shows a part of the results.

Experiment: chemical genetic growth profiling, strain panel (AID 1159580);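 further: tested at 20 µM; growth read once vehicle control cultures reached saturation at 30 °C; 1 = growth at the plate median or of vehicle wells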
Conditions: S. cerevisiae deletion strains, growth OD

Measured: normalized growth

Cn1nnnc1SCC1=C(C(=O)O)N2C(=O)C(NC(=O)C(OC=O)c3ccccc3)C2SC1 (stereo unspecified)
inactive: locus YAL021C, strain ccr4, stronger effect = lower value 1.02 | locus YAL026C, strain drs2, stronger effect = lower value 0.999 | locus YAL030W, strain snc1, stronger effect = lower value 1 | locus YBL061C, strain skt5, stronger effect = lower value 1.01 | locus YBR009C, strain hhf1, stronger effect = lower value 1.04 | locus YBR021W, strain FUR4, stronger effect = lower value 0.986 | locus YBR023C, strain chs3, stronger effect = lower value 0.998 | locus YBR171W, strain sec66, stronger effect = lower value 0.984 | locus YBR229C, strain ROT2, stronger effect = lower value 1 | locus YBR231C, strain swc5, stronger effect = lower value 1.01 | locus YBR279W, strain paf1, stronger effect = lower value 0.999 | locus YCL011C, strain gbp2, stronger effect = lower value 1 | locus YCL016C, strain dcc1, stronger effect = lower value 1 | locus YCL029C, strain bik1, stronger effect = lower value 1.03 | locus YCL061C, strain MRC1, stronger effect = lower value 0.991 | locus YCL069W, strain vba3, stronger effect = lower value 0.992 | locus YCR088W, strain abp1, stronger effect = lower value 0.998 | locus YDL005C, strain med2, stronger effect = lower value 0.991 | locus YDL035C, strain GPR1, stronger effect = lower value 1.01 | locus YDL040C, strain nat1, stronger effect = lower value 1 | locus YDL074C, strain BRE1, stronger effect = lower value 1.02 | locus YDL101C, strain DUN1, stronger effect = lower value 1.01 | locus YDL134C, strain PPH21, stronger effect = lower value 1.01 | locus YDL185W, strain tfp1, stronger effect = lower value 1.01 | locus YDL192W, strain arf1, stronger effect = lower value 1.02 | locus YDR001C, strain nth1, stronger effect = lower value 0.991 | locus YDR069C, strain doa4, stronger effect = lower value 1 | locus YDR101C, strain arx1, stronger effect = lower value 1.03 | locus YDR137W, strain rgp1, stronger effect = lower value 1.02 | locus YDR150W, strain NUM1, stronger effect = lower value 1 | locus YDR159W, strain sac3, stronger effect = lower value 0.979 | locus YDR162C, strain NBP2, stronger effect = lower value 1.01 | locus YDR195W, strain ref2 0.949 | locus YDR297W, strain sur2, stronger effect = lower value 0.992 | locus YDR318W, strain mcm21, stronger effect = lower value 1.02 | locus YDR334W, strain swr1, stronger effect = lower value 0.995 | locus YDR335W, strain msn5, stronger effect = lower value 1 | locus YDR388W, stronger effect = lower value 1.02 | locus YDR392W, strain spt3, stronger effect = lower value 0.995 | locus YDR502C, strain sam2, stronger effect = lower value 1.02 | locus YEL003W, strain gim4, stronger effect = lower value 1 | locus YEL037C, strain rad23, stronger effect = lower value 0.994 | locus YEL061C, strain CIN8 (second series), stronger effect = lower value 0.991 | locus YEL061C, strain CIN8, stronger effect = lower value 1 | locus YER015W, strain faa2, stronger effect = lower value 1 | locus YER016W, strain bim1, stronger effect = lower value 0.997 | locus YER110C, stronger effect = lower value 1.03 | locus YER111C, strain swi4, stronger effect = lower value 0.998 | locus YER155C, strain BEM2 (second series), stronger effect = lower value 0.977 | locus YER155C, strain BEM2, stronger effect = lower value 0.99 | locus YER167W, strain BCK2, stronger effect = lower value 1 | locus YFR010W, strain ubp6, stronger effect = lower value 0.995 | locus YGL078C, strain dbp3, stronger effect = lower value 1.03 | locus YGL086W, strain mad1, stronger effect = lower value 1.01 | locus YGL167C, strain pmr1, stronger effect = lower value 1 | locus YGL173C, strain kem1, stronger effect = lower value 0.997 | locus YGL227W, strain vid30, stronger effect = lower value 0.993 | locus YGL240W, strain doc1, stronger effect = lower value 0.978 | locus YGL248W, strain PDE1, stronger effect = lower value 1.01 | locus YGL253W, strain hxk2, stronger effect = lower value 1.01 | locus YGR078C, strain PAC10, stronger effect = lower value 0.994 | locus YGR135W, strain pre9, stronger effect = lower value 1.02 | locus YGR229C, strain SMI1, stronger effect = lower value 1.01 | locus YGR252W, strain gcn5, stronger effect = lower value 1.03 | locus YHR013C, strain ard1, stronger effect = lower value 1 | locus YHR027C, strain rpn1, stronger effect = lower value 0.995 | locus YHR030C, strain SLT2, stronger effect = lower value 0.999 and 1.01 | locus YHR079C, strain IRE1 (second series), stronger effect = lower value 1.02 | locus YHR079C, strain IRE1, stronger effect = lower value 0.985 | locus YHR094C, strain hxt1, stronger effect = lower value 1.03 | locus YHR129C, strain ARP1, stronger effect = lower value 0.998 | locus YHR142W, strain chs7, stronger effect = lower value 1.02 | locus YHR200W, strain rpn10, stronger effect = lower value 1.02 | locus YIL066C, strain RNR3, stronger effect = lower value 1 | locus YIL073C, strain SPO22, stronger effect = lower value 1.07 | locus YIL125W, strain kgd1, stronger effect = lower value 1.01 | locus YIR030C, strain dcg1, stronger effect = lower value 1.03 | locus YJL092W, strain hpr5, stronger effect = lower value 0.993 | locus YJL095W, strain BCK1 (second series), stronger effect = lower value 1.01 | locus YJL095W, strain BCK1, stronger effect = lower value 1 and 0.969 | locus YJL115W, strain asf1, stronger effect = lower value 0.985 | locus YJL129C, strain trk1, stronger effect = lower value 1 | locus YJL134W, strain LCB3, stronger effect = lower value 1 | locus YJL154C, strain vps35, stronger effect = lower value 1 | locus YJL164C, strain tpk1, stronger effect = lower value 1.01 | locus YJL166W, strain qcr8, stronger effect = lower value 1.01 | locus YJL168C, strain set2, stronger effect = lower value 1.01 | locus YJL187C, strain SWE1 (second series), stronger effect = lower value 1 | locus YJL187C, strain SWE1, stronger effect = lower value 0.986 | locus YJR043C, strain POL32, stronger effect = lower value 1.01 | locus YJR066W, strain TOR1, stronger effect = lower value 0.954
